Values joined by “and” are separate entries in the source; they are usually repeats but may differ in a detail not shown here. Identical values can stand only once. About 2,000 (36%) of roughly 5,500 compounds were called active. Another 18% or so got no clear call; they are omitted. No stated cut-off is given here; in the data, active means normalized growth mostly below about 0.91 (no sharp cut-off); inconclusive means no clear call, values can overlap the other calls; inactive means mostly above about 0.92. Some of the results follow.
Assay: chemical genetic growth profiling, strain panel (AID 1159580);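 further: tested at 20 µM; growth read once vehicle control cultures reached saturation at 30 °C; 1 = growth at the plate median or of vehicle wells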
Conditions: S. cerevisiae deletion strains, growth OD

Measured: normalized growth

CC(=O)Oc1cccc(O)c1
inactive: locus YAL021C, strain ccr4, stronger effect = lower value 1 | locus YAL026C, strain drs2, stronger effect = lower value 1.04 | locus YAL030W, strain snc1, stronger effect = lower value 1.01 | locus YBL061C, strain skt5, stronger effect = lower value 1.02 | locus YBR009C, strain hhf1, stronger effect = lower value 1.01 | locus YBR021W, strain FUR4, stronger effect = lower value 0.973 | locus YBR023C, strain chs3, stronger effect = lower value 1.03 | locus YBR171W, strain sec66, stronger effect = lower value 1.03 | locus YBR229C, strain ROT2, stronger effect = lower value 1 | locus YBR231C, strain swc5, stronger effect = lower value 1.03 | locus YBR279W, strain paf1, stronger effect = lower value 1.02 | locus YCL011C, strain gbp2, stronger effect = lower value 1.02 | locus YCL016C, strain dcc1, stronger effect = lower value 1.01 | locus YCL029C, strain bik1, stronger effect = lower value 1.01 | locus YCL069W, strain vba3, stronger effect = lower value 1.03 | locus YCR088W, strain abp1, stronger effect = lower value 1.02 | locus YDL005C, strain med2, stronger effect = lower value 1.03 | locus YDL035C, strain GPR1, stronger effect = lower value 1.01 | locus YDL040C, strain nat1, stronger effect = lower value 1.02 | locus YDL074C, strain BRE1, stronger effect = lower value 0.996 | locus YDL101C, strain DUN1, stronger effect = lower value 1.01 | locus YDL134C, strain PPH21, stronger effect = lower value 1.01 | locus YDL185W, strain tfp1, stronger effect = lower value 1.03 | locus YDL192W, strain arf1, stronger effect = lower value 1.02 | locus YDR001C, strain nth1, stronger effect = lower value 1.02 | locus YDR069C, strain doa4, stronger effect = lower value 1.03 | locus YDR101C, strain arx1, stronger effect = lower value 0.996 | locus YDR137W, strain rgp1, stronger effect = lower value 1.05 | locus YDR159W, strain sac3, stronger effect = lower value 1.05 | locus YDR162C, strain NBP2, stronger effect = lower value 1.02 | locus YDR195W, strain ref2 1.03 | locus YDR297W, strain sur2, stronger effect = lower value 1.04 | locus YDR318W, strain mcm21, stronger effect = lower value 1.01 | locus YDR334W, strain swr1, stronger effect = lower value 1.01 | locus YDR335W, strain msn5, stronger effect = lower value 1.01 | locus YDR388W, stronger effect = lower value 1.02 | locus YDR392W, strain spt3, stronger effect = lower value 1.01 | locus YDR502C, strain sam2, stronger effect = lower value 1.03 | locus YEL003W, strain gim4, stronger effect = lower value 1.02 | locus YEL037C, strain rad23, stronger effect = lower value 1.02 | locus YEL061C, strain CIN8 (second series), stronger effect = lower value 1.02 | locus YEL061C, strain CIN8, stronger effect = lower value 1.01 | locus YER015W, strain faa2, stronger effect = lower value 1.02 | locus YER110C, stronger effect = lower value 1.03 | locus YER111C, strain swi4, stronger effect = lower value 1.02 | locus YER155C, strain BEM2 (second series), stronger effect = lower value 1.02 | locus YER155C, strain BEM2, stronger effect = lower value 0.996 | locus YER167W, strain BCK2, stronger effect = lower value 1 | locus YFR010W, strain ubp6, stronger effect = lower value 1.04 | locus YGL078C, strain dbp3, stronger effect = lower value 1.02 | locus YGL086W, strain mad1, stronger effect = lower value 0.999 | locus YGL167C, strain pmr1, stronger effect = lower value 1.02 | locus YGL173C, strain kem1, stronger effect = lower value 1.04 | locus YGL227W, strain vid30, stronger effect = lower value 1.02 | locus YGL240W, strain doc1, stronger effect = lower value 1.02 | locus YGL248W, strain PDE1, stronger effect = lower value 1.01 | locus YGL253W, strain hxk2, stronger effect = lower value 1.02 | locus YGR078C, strain PAC10, stronger effect = lower value 1 | locus YGR135W, strain pre9, stronger effect = lower value 1.03 | locus YGR229C, strain SMI1, stronger effect = lower value 1 | locus YGR252W, strain gcn5, stronger effect = lower value 1.06 | locus YHR013C, strain ard1, stronger effect = lower value 1.02 | locus YHR027C, strain rpn1, stronger effect = lower value 1.02 | locus YHR030C, strain SLT2, stronger effect = lower value 1.01 and 0.949 | locus YHR079C, strain IRE1 (second series), stronger effect = lower value 1.01 | locus YHR079C, strain IRE1, stronger effect = lower value 0.967 | locus YHR094C, strain hxt1, stronger effect = lower value 1.01 | locus YHR129C, strain ARP1, stronger effect = lower value 1.01 | locus YHR142W, strain chs7, stronger effect = lower value 1.03 | locus YHR200W, strain rpn10, stronger effect = lower value 1.02 | locus YIL066C, strain RNR3, stronger effect = lower value 1 | locus YIL073C, strain SPO22, stronger effect = lower value 1.04 | locus YIL125W, strain kgd1, stronger effect = lower value 1.01 | locus YIR030C, strain dcg1, stronger effect = lower value 1.01 | locus YJL092W, strain hpr5, stronger effect = lower value 1.02 | locus YJL095W, strain BCK1 (second series), stronger effect = lower value 1.02 | locus YJL095W, strain BCK1, stronger effect = lower value 1.01 and 0.974 | locus YJL115W, strain asf1, stronger effect = lower value 1.01 | locus YJL129C, strain trk1, stronger effect = lower value 1.04 | locus YJL134W, strain LCB3, stronger effect = lower value 1.01 | locus YJL154C, strain vps35, stronger effect = lower value 1.02 | locus YJL164C, strain tpk1, stronger effect = lower value 1.01 | locus YJL166W, strain qcr8, stronger effect = lower value 1.03 | locus YJL168C, strain set2, stronger effect = lower value 1.02 | locus YJL187C, strain SWE1 (second series), stronger effect = lower value 1.01 | locus YJL187C, strain SWE1, stronger effect = lower value 1.02 | locus YJR043C, strain POL32, stronger effect = lower value 0.999 | locus YJR066W, strain TOR1, stronger effect = lower value 0.96
